Results taken from PubChem BioAssay (EPA / NIEHS).
Activity calls are given as the source filed them. How the source made its calls: active means hit-call score of the fitted dose curve at least 0.9, where 1 is the maximum; inactive means score below 0.9.

Columns and labels:
[1] = molecular target: Transcription factor E2F1 (Homo sapiens) (UniProt Q01094); experiment: ATG_E2F_CIS: Attagene CIS-FACTORIAL HepG2 Assay for human E2F Transcription Factor 1 (AID 2282935); conditions: HepG2 Attagene cis-reporter, E2F reporter RNA transcripts; actives raise or lower the signal
Chain of Transcription factor E2F1 (Homo sapiens) (Q01094 whole entry, looked up): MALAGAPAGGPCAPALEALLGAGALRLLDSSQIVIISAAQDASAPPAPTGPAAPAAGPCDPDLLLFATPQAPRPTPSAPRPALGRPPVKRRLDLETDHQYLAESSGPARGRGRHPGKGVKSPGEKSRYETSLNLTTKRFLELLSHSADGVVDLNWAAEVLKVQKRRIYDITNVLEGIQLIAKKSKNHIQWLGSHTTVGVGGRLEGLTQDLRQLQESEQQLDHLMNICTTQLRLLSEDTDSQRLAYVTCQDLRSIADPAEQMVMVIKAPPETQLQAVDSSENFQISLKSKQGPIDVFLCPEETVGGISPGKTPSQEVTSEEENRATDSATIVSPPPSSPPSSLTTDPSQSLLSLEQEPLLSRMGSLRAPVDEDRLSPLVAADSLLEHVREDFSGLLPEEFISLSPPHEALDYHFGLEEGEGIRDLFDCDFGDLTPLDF
Procedure, shortened: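 Liver-derived HepG2 cells expressing transfected promoter-driven reporter units received test chemical for 24 hours. Signal gains or losses were fitted bidirectionally against DMSO.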

[2] = ATG_E_Box_CIS: Attagene CIS-FACTORIAL HepG2 Assay for human Enhancer Box (E-box) (AID 2282936); conditions: HepG2 E-box cis-reporter transcription, actives raise or lower the signal
Procedure, shortened: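 In this cell-based setup, HepG2 cells bearing transfected promoter-driven reporter units were exposed to chemicals for 24 h; reporter transcripts were amplified, 6-FAM-labelled, cut with HpaI and sized by capillary electrophoresis.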

[3] = ATG_M_61_CIS: Attagene CIS-FACTORIAL HepG2 Assay for M61 Transcription Factor (Internal Marker) (AID 2282937); conditions: HepG2 Attagene CIS-FACTORIAL M61 internal marker reporter; actives raise or lower the signal
Procedure, shortened: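 Transfect HepG2 with MRTUs; dose 24 h; isolate RNA; reverse-transcribe with DNase I treatment; PCR-amplify, FAM-label and cut with HpaI for 2 h at 37 C; resolve by CE. Bidirectional fitting against DMSO.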

[4] = ATG_EGR_CIS: Attagene CIS-FACTORIAL HepG2 Assay for human Early Growth Response 1 (EGR1) (AID 2282938); conditions: HepG2 Attagene CIS-FACTORIAL EGR reporter mRNA; actives raise or lower the signal
Procedure, shortened: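 After a 24 h treatment of transiently transfected HepG2 cells, total RNA was reverse-transcribed and reporter sequences PCR-amplified, labelled and run on capillary electrophoresis. Reporters sit under cis-regulatory promoters sensing endogenous factors.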

[5] = ATG_M_19_CIS: Attagene CIS-FACTORIAL HepG2 Assay for M19 Transcription Factor (Internal Marker) (AID 2282939); conditions: HepG2 Attagene CIS-FACTORIAL M19 internal marker reporter; actives raise or lower the signal
Procedure, shortened: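 Readout: fluorescent reporter-transcript fragments by capillary electrophoresis after RT-PCR. Human HepG2 liver cells carried transfected MRTU constructs reporting endogenous transcription-factor activity; exposure 24 h. Gain or loss of signal fitted relative to DMSO.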

[6] = ATG_ERE_CIS: Attagene CIS-FACTORIAL HepG2 Assay for Estrogen Response Element (ERE) (AID 2282940); conditions: HepG2 ERE cis-reporter, Attagene RNA transcript; actives raise or lower the signal
Procedure, shortened: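 Readout: reporter mRNA induction by RT-PCR, FAM-labelled primer extension, HpaI digestion and capillary electrophoresis, 24 h after dosing transfected HepG2 cells. Endogenous transcription factors act on cis-element-regulated reporters. Gain or loss fitted against DMSO.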

[7] = ATG_Ets_CIS: Attagene CIS-FACTORIAL HepG2 Assay for human Erythroblast Transformation Specific (ETS) (AID 2282941); conditions: HepG2 ETS cis-reporter transcription, actives raise or lower the signal
Procedure, shortened: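 Endogenous transcription factor activity read as reporter mRNA via RT-PCR and capillary electrophoresis, with gain or loss fitted bidirectionally against DMSO. Human HepG2 liver cells, transiently transfected CIS reporter constructs, 24 h exposure.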

[8] = molecular target: Hepatocyte nuclear factor 3-beta (Homo sapiens) (UniProt Q9Y261); experiment: ATG_FoxA2_CIS: Attagene CIS-FACTORIAL HepG2 Assay for human Forkhead box A2 (FOXA2) (AID 2282942); conditions: HepG2 cis-reporter transcription factor activity, 24 h; actives raise or lower the signal
Chain of Hepatocyte nuclear factor 3-beta (Homo sapiens) (Q9Y261 whole entry, looked up): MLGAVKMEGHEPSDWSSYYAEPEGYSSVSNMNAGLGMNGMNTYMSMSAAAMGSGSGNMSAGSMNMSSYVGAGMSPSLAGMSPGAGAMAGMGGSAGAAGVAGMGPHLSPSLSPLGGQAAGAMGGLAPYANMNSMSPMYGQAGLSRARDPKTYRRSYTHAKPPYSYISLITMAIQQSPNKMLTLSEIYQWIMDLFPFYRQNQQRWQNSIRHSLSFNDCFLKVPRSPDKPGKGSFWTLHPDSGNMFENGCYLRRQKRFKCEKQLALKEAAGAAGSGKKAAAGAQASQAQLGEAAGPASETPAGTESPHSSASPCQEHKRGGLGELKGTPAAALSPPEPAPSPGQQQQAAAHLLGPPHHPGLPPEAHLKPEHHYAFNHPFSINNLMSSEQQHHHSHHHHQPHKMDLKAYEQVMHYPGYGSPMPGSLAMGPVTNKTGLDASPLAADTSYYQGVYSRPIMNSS
Procedure, shortened: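 24 h dosing of HepG2 bearing cis-reporter constructs; mRNA readout by RT-PCR/CE fluorescence; bidirectional fit, DMSO baseline.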

[9] = ATG_FoxO_CIS: Attagene CIS-FACTORIAL HepG2 Assay for human Forkhead box O (FoxO) (AID 2282943); conditions: HepG2 Attagene cis-reporter, FoxO element, mRNA; actives raise or lower the signal
Procedure, shortened: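 Transfected HepG2 reporter cells exposed to test chemical for 24 h; reporter RNA measured by reverse transcription, PCR and fluorescent capillary electrophoresis; curves fitted for increases and decreases against DMSO.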

[10] = ATG_GATA_CIS: Attagene CIS-FACTORIAL HepG2 Assay for human GATA Binding Protein (AID 2282944); conditions: HepG2 GATA cis-element reporter, Attagene multiplex mRNA; actives raise or lower the signal
Procedure, shortened: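 Read-out: fluorescent reporter mRNA fragments resolved by capillary electrophoresis after RT-PCR. Human liver HepG2 cells carried transiently transfected cis-regulated reporter constructs; chemicals incubated 24 h; gain or loss of signal fitted relative to DMSO.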

Measured: AC50

COCCOCCOC
inactive: [1] | [2] | [3] | [4] | [5] | [6] | [7] | [8] | [9] | [10]

CCOc1ccc2c(c1)C(C)=CC(C)(C)N2
active: [2] 156 µM | [4] 144 µM | [6] 25.5 µM | [7] 181 µM | [9] 179 µM
inactive: [1] | [5] | [8] | [10]

CNC(=O)[C@H]1O[C@@H](n2cnc3c(NCc4cc(Cl)ccc4OCc4cc(C)no4)ncnc32)[C@H](O)[C@@H]1N
inactive: [1] | [2] | [3] | [4] | [5] | [6] | [7] | [8] | [9] | [10]

CN1CCCC1=O
inactive: [1] | [2] | [4] | [5] | [6] | [7] | [8] | [9] | [10]

Cc1oc(-c2ccccc2)nc1CCOc1cccc2c1ccn2CCC(=O)O
active: [6] 0.066 µM | [8] 1.86 µM
inactive: [1] | [2] | [4] | [5] | [7] | [9] | [10]

CN[C@H]1CC[C@@H](c2ccc(Cl)c(Cl)c2)c2ccc(S(N)(=O)=O)cc21
inactive: [1] | [2] | [4] | [5] | [6] | [7] | [8] | [9] | [10]

CC(=O)OCCOCCOCCOC(C)=O
inactive: [1] | [2] | [3] | [4] | [5] | [6] | [7] | [8] | [9] | [10]

CC(=O)OC/C=C(\C)CCC=C(C)C
inactive: [1] | [2] | [4] | [5] | [6] | [7] | [8] | [9] | [10]

CC(=O)Oc1ccccc1C(=O)O
inactive: [1] | [2] | [3] | [4] | [5] | [6] | [7] | [8] | [9] | [10]

CCCCCCCCCCC
inactive: [1] | [2] | [3] | [4] | [5] | [6] | [7] | [8] | [9] | [10]

Cc1nc(-c2ccc3c(c2)CCN(CCC2CCC(NC(=O)/C=C/c4ccc(F)cc4)CC2)CC3)no1 (centres undefined)
inactive: [1] | [2] | [3] | [4] | [5] | [6] | [7] | [8] | [9] | [10]

O=[N+]([O-])C(CO)(CO)CO
inactive: [1] | [2] | [3] | [4] | [5] | [6] | [7] | [8] | [9] | [10]

CCCCN(CCCC)CCCC
inactive: [1] | [2] | [3] | [4] | [5] | [6] | [7] | [8] | [9] | [10]

Oc1ccc2ccccc2c1N=Nc1ccccc1
inactive: [1] | [2] | [3] | [4] | [5] | [7] | [9] | [10]
active: [6] 4.52 µM | [8] 0.14 µM

CC=Cc1ccc(O)c(OC)c1
inactive: [1] | [2] | [4] | [5] | [6] | [7] | [8] | [9] | [10]

O=C(N[C@@H](Cc1ccccc1)[C@@H](O)C(=O)N1C[C@@H](O)[C@@H](O)C1)c1cc2cc(Cl)ccc2[nH]1
active: [2] 165 µM
inactive: [1] | [3] | [4] | [5] | [6] | [7] | [8] | [9] | [10]

CC1(C)NC(=O)NC1=O
inactive: [1] | [2] | [4] | [5] | [7] | [8] | [9] | [10]
active: [6] 26.3 µM

C[Si]1(C)O[Si](C)(C)O[Si](C)(C)O[Si](C)(C)O1
active: [6] 27.2 µM
inactive: [1] | [2] | [4] | [5] | [7] | [8] | [9] | [10]

Cc1ccc(Cl)cc1
inactive: [1] | [2] | [4] | [5] | [6] | [7] | [8] | [9] | [10]

Cc1cccc(C)c1O
inactive: [1] | [2] | [4] | [5] | [6] | [7] | [8] | [9] | [10]

CCOC(=O)CCC(=O)OCC
inactive: [1] | [2] | [4] | [5] | [6] | [7] | [8] | [9] | [10]

FC(F)(F)C(F)(F)C(F)(F)C(F)(F)C(F)(F)C(F)(F)CCI
inactive: [1] | [2] | [4] | [5] | [6] | [7] | [8] | [9] | [10]

CCCCCCCCCCCC(=O)OC
inactive: [1] | [2] | [4] | [5] | [6] | [7] | [8] | [9] | [10]

COc1ccc(C)cc1N
inactive: [1] | [2] | [4] | [5] | [6] | [7] | [8] | [9] | [10]

NS(=O)(=O)c1cc2c(cc1Cl)NCNS2(=O)=O
inactive: [1] | [2] | [4] | [5] | [6] | [7] | [8] | [9] | [10]

Cc1ccc(C)c(C)c1
inactive: [1] | [2] | [4] | [5] | [6] | [7] | [8] | [9] | [10]

Nc1nc(N)c2nc(CNc3ccc(C(=O)N[C@@H](CCC(=O)O)C(=O)O)cc3)cnc2n1
inactive: [1] | [2] | [4] | [5] | [6] | [7] | [8] | [9] | [10]

NC(=O)Cn1c(=O)cc(CCN2CCN(c3nccc4sccc34)CC2)c2ccc(F)cc21
inactive: [1] | [2] | [4] | [5] | [6] | [7] | [8] | [9] | [10]

CCCCCCCCCCCCCO
inactive: [1] | [4] | [5] | [6] | [7] | [8] | [9] | [10]
active: [2] 21.8 µM

CCOC(=O)C(C)(C)Oc1ccc(Cl)cc1
inactive: [1] | [2] | [4] | [5] | [6] | [7] | [8] | [9] | [10]

Cc1ccc(N(C)C)cc1
inactive: [1] | [2] | [4] | [5] | [6] | [7] | [8] | [9] | [10]

CCCCCCCC=O
inactive: [1] | [2] | [4] | [5] | [6] | [7] | [8] | [9] | [10]

O=C(O)Cc1ccccc1Nc1c(Cl)cccc1Cl
inactive: [1] | [4] | [5] | [6] | [7] | [8] | [9] | [10]
active: [2] 176 µM

CCCCCCCCCCCCCCCC
inactive: [1] | [2] | [4] | [5] | [6] | [7] | [8] | [9] | [10]

CC(C)(C)c1cc(O)c(C(C)(C)C)cc1O
active: [4] 31.1 µM | [6] 31 µM
inactive: [1] | [2] | [5] | [7] | [8] | [9] | [10]

Cc1ccc2ncccc2c1
inactive: [1] | [2] | [4] | [5] | [6] | [7] | [8] | [9] | [10]

Clc1cc(Cl)c(Cl)cc1Cl
inactive: [1] | [2] | [4] | [5] | [6] | [7] | [8] | [9] | [10]

Nc1ccccc1N
active: [4] 53.8 µM
inactive: [1] | [2] | [5] | [6] | [7] | [8] | [9] | [10]

Cc1ccc(C)c(O)c1C
inactive: [1] | [2] | [4] | [5] | [6] | [7] | [8] | [9] | [10]

CCNc1cccc(C)c1
inactive: [1] | [2] | [4] | [5] | [6] | [7] | [8] | [9] | [10]

COc1ccc2c(c1)c(CC(=O)O)c(C)n2C(=O)c1ccc(Cl)cc1
inactive: [1] | [2] | [4] | [5] | [6] | [7] | [8] | [9] | [10]

Oc1ccc2c(c1)OC[C@@H](N1CCC(O)(c3ccc(F)cc3)CC1)[C@H]2O
active: [4] 50 µM
inactive: [1] | [2] | [5] | [6] | [7] | [8] | [9] | [10]

Cc1ccccc1Cl
inactive: [1] | [2] | [4] | [5] | [6] | [7] | [8] | [9] | [10]

C[C@]12C=CC(=O)C=C1CC[C@@H]1[C@@H]2C(=O)C[C@@]2(C)[C@H]1CC[C@]2(O)C(=O)CO
inactive: [1] | [2] | [4] | [5] | [7] | [8] | [9] | [10]
active: [6] 6.76 µM

Cc1cc(NC(=O)C(=O)O)cc(C)c1Oc1ccc(O)c2c1CCC2
inactive: [1] | [2] | [4] | [5] | [6] | [7] | [8] | [9] | [10]

Cc1cccc(Nc2cc(Cl)nc(SCC(=O)O)n2)c1C
inactive: [1] | [2] | [4] | [5] | [6] | [7] | [8] | [9] | [10]
